# Data taken from the supplement of paper PMC6411743.
# ± gives the standard deviation of the averaged measurements. The full data set covers some 5,400 targets. This sample favours those with the largest changes.
# Target: T1, UniProt Q13188|Q13188-2
# T1 sequence (whole entry): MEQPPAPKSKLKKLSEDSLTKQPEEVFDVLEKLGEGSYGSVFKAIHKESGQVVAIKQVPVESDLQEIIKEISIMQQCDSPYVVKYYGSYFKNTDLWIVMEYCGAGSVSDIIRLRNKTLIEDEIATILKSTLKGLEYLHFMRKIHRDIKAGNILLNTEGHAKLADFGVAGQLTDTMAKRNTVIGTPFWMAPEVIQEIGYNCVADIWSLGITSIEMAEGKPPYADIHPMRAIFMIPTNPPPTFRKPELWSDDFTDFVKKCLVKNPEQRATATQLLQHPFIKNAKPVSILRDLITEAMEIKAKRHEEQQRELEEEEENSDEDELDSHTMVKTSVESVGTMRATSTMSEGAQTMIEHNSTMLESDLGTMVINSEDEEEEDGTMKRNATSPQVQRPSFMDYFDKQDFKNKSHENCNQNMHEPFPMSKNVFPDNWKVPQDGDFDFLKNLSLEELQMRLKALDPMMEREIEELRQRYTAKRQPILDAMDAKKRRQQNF
# Assay: NP40-soluble protein abundance relative to vehicle (solubility fold change) (ratio); higher = more soluble protein in presence of GTP
# Experimental: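 Solubility proteome profiling in Jurkat crude lysate. Lysate was treated with Mg-GTP (0.1-10 mM) for 10 min at room temperature and 3 min at 37 °C, then solubilised with 0.8% NP40 and benzonase, followed by ultracentrifugation. Proteins were quantified by TMT10 LC-MS/MS; the value is the NP40-soluble abundance relative to the NP40-processed vehicle, from 3 independent experiments.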
structure (smiles),measurement,setting,value
Nc1nc2c(ncn2[C@@H]2O[C@H](COP(=O)(O)OP(=O)(O)OP(=O)(O)O)[C@@H](O)[C@H]2O)c(=O)[nH]1 [guanosine triphosphate],NP40-soluble protein abundance,concentration: 0.1mM,0.978 ± 0.064
same,NP40-soluble protein abundance,concentration: 0.5mM,0.985 ± 0.036
same,NP40-soluble protein abundance,concentration: 1mM,0.98 ± 0.057
same,NP40-soluble protein abundance,concentration: 2mM,0.982 ± 0.048
same,NP40-soluble protein abundance,concentration: 4mM,0.96 ± 0.049
same,NP40-soluble protein abundance,concentration: 6mM,0.948 ± 0.052
same,NP40-soluble protein abundance,concentration: 8mM,0.972 ± 0.071
same,NP40-soluble protein abundance,concentration: 10mM,0.973 ± 0.088
